Results as given in PubChem BioAssay AID1578 (Sanford-Burnham Center for Chemical Genomics, 2009).
Screen size: about 290,000 compounds; about 3,000 (1%) were called active. What follows is part of a selection rich in actives, with near analogues and random picks from the rest. A number with no mark means an inactive call. Rule as the data show it: active = inhibition mostly above about 36% (no sharp cut-off); inactive = mostly below about 34%.

Assay: NOD1 signaling inhibitors, primary screen, cell-based, luminescence, uHTS (AID 1578);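 also: HEK-293T reporter cells stimulated with the NOD1 agonist gamma-tri-DAP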
Conditions: NOD1-driven NF-kB luciferase reporter cells, at 4 µM, stronger effect = higher value

Structure (SMILES)	inhibition
CCCn1c(=O)c(C(=O)NNC(=O)c2ccc(Cl)cc2Cl)c(O)c2ccccc21	-6.2%
CCc1cccc2c(C(=O)COC(=O)c3ccc(O)cc3)c[nH]c12	-17.9%
Cc1ccccc1NC(=O)CSc1nc(N)c2c3c(sc2n1)CSC(C)(C)C3	-19.5%
CC(C)(C)n1nc2c(c1NC(=O)c1cc(Cl)ccc1[N+](=O)[O-])CS(=O)(=O)C2	19.5%
CCCCS(=O)(=O)/C=C/[C@H]1[C@H](S(=O)(=O)CCCC)[C@H]2C=C[C@@H]1C2	-23.6%
CC(C)CCN1C(=O)c2ccccc2C1C(=O)NCc1cccnc1 (stereo not drawn)	7.5%
C=C(C(=O)O)C1CCC2(C)CCCC(C)(O)C2C1 (stereo not drawn)	-0.6%
O=c1c2ccccc2cnn1-c1nc2ccccc2[nH]1	99.7% (active)
COCCCNC(=S)Nc1cc2oc3ccccc3c2cc1OC	5.2%
CC(C)N1CC(C(=O)Nc2ccc(Cl)c([N+](=O)[O-])c2)CC1=O (stereo not drawn)	-8.3%
COc1cc2cc(CN(Cc3cccnc3)C(=O)Nc3ccccc3F)c(=O)[nH]c2cc1OC	-29.7%
COc1ccc(CNC(=O)c2ccc(C(C)(C)C)cc2)cc1	-24.6%
CCNS(=O)(=O)c1ccc(CCC(=O)Nc2cc(Cl)ccc2Oc2ccccc2)cc1	34%
COc1ccccc1NC(=O)CN1CCN(CC(=O)Nc2ccccc2Cl)CC1	-18.4%
COc1cccc(Nc2nc(N)nc(CCl)n2)c1	-7.5%
COc1ccccc1S(=O)(=O)N1CCC(C(=O)O)(c2ccccc2)CC1	14.5%
N#Cc1c(-c2ccccc2)c(C#N)c2nc3ccccc3n2c1N	37.8%
COc1cc(/C=N/n2c(C)nc3ccccc3c2=O)cc(OC)c1O	-6.8%
NC(=Nc1ccc(Cl)cc1)c1ccccc1	-49%
CCOC(=O)C1=C(C)NC(=O)NC1c1c(OC)ccc2ccccc12 (stereo not drawn)	-31.2%
CN1CCN(C(=S)c2ccc(Cl)cc2)CC1	1.9%
CCC(C)NC(=O)Cn1cc2c(n1)CCC(C)C2 (stereo not drawn)	7.9%
Cc1coc2cc3oc(=O)c(CC(=O)N[C@@H](CC(C)C)C(=O)O)c(C)c3cc12	-5.8%
Cc1cc(C)cc(C(=O)NC2CC(C)(C)NC(C)(C)C2)c1	-11.3%
Cn1c2c(c(=O)n(C)c1=O)C(CC(=O)Nc1ccccc1)C(=O)N2 (stereo not drawn)	-23.5%

Structure (SMILES)	inhibition
CC(=O)Oc1cc(OC(C)=O)c2c(=O)c(-c3ccc4c(c3)OCCCO4)c(C)oc2c1	-3%
O=C(O)CN1C(=O)CSc2ccccc21	14.5%
CCOC(=O)CN(c1ccccc1C)S(=O)(=O)c1ccc(Cl)cc1	21.3%
COc1cc(/C=C(\C#N)C(=O)Nc2ccccc2)ccc1OCCN1CCOCC1	-28.7%
Cc1nn2c3ccccc3n(Cc3ccccc3)c2nc1=O	-20.5%
O=C(O)CN1C(=O)/C(=C/c2ccc(SCc3ccccc3)o2)SC1=S	-39.2%
COc1ccc(-c2[nH]ncc2CN(C)Cc2cccnc2)c(OC)c1	-16.3%
O=C(O)c1ccc(N=Nc2c(-c3ccccc3)[nH]oc2=O)cc1	-2.7%
CN(C)Cc1ccc(CNC(=O)COc2ccc3ccccc3c2)cc1	-35.8%
O=C1CCCN1CCC(=O)N1CCCC(Nc2ccc(F)c(F)c2)C1 (stereo not drawn)	-39.2%
Cc1ccccc1CN1CCC(n2nccc2NC(=O)c2cccnc2)CC1	-23.7%
CCN1CCc2c(OCc3ccc(C)cc3)cccc2C1=O	2.6%
O=C(CCl)N1c2ccccc2CCc2ccccc21	94.7% (active)
COC(=O)c1nc(NC(=O)c2cc(OC)c(OC)c(OC)c2)n[nH]1	15.5%
CC(=O)c1c(C)oc2c1C(=O)c1ccccc1C2=O	79.5% (active)
C=C(C)[C@@H]1CCC2(C(=O)O)CC[C@]3(C)[C@H](CC[C@@H]4[C@@]5(C)CCC(=O)C(C)(C)[C@@H]5CC[C@]43C)[C@@H]12 (stereo partly drawn)	48.4%
COc1cc(NC(C)=O)ccc1-c1cc2ccccc2oc1=O	34.7%
O=C(Cn1cnc(S(=O)(=O)N2CCCCC2)c1)NCc1ccco1	-11.7%
CCOC(=O)c1cc(C(=O)c2cc(Br)ccc2O)coc1=N	-15.1%
CC1(C)CC(=O)c2cc(N=C/C(C(=O)c3ccccc3)=C(\O)c3ccccc3)c(=O)oc2C1	-21.7%
C/C(=N\N(c1ccccc1)c1ccccc1)c1ccco1	-19.4%
O=[N+]([O-])c1cccc(-c2nc(-c3cccs3)c(-c3cccs3)[nH]2)c1	26.4%
COC(=O)c1cccc(NC(=O)NC(=O)c2ccccc2Cl)c1	30% (active)
O=C(CN1CCCc2ccccc21)NC(=O)NCc1ccccc1	-4.3%
CN(C(=O)COc1ccccc1)c1nnc(C23CC4CC(CC(C4)C2)C3)s1	104% (active)

Structure (SMILES)	inhibition
COc1ccc([C@@H]2[C@@H]3C(=O)N(C(C)(C)C)C(=O)[C@@H]3[C@]3(Cc4ccc(Cl)cc4)C(=O)N(c4cccc(C)c4)C(=O)N23)cc1	13.2%
COc1cccc(CC(NC(C)=O)C(=O)NC2CCN(c3c4c(nc5ncnn35)CCC4)CC2)c1OC (stereo not drawn)	-26.4%
COC(=O)[C@@H](NC(=O)NCc1cccs1)C(C)C	8.6%
COc1ccc(-c2nc(C)ncc2-c2ccc(Cl)cc2)c(O)c1	5.6%
O=C(Nc1sc2c(c1C(=O)O)CCC2)c1ccccc1Cl	17.5%
O=C(O)c1ccc(N=Cc2c(O)ccc3oc4c(c23)CCCC4)cc1	60% (active)
CC(C)Cc1nc(N2CCN(C(=O)c3ccco3)CC2)c(C#N)c2c1CCCC2	2.6%
COc1ccc2c(c1)C(C)=CC(C)(C)N2S(=O)(=O)c1ccc(NC(C)=O)cc1	31.4%
COc1ccc(C(=O)ON=C2CCN(C)CC2)cc1	-31.9%
CCCCCCc1cc2cc(C(=O)Nc3ccccc3)c(=O)oc2cc1O	34.1%
CC1CC(C)CN(S(=O)(=O)N2CCCC(C(=O)NCCCN3CCOCC3)C2)C1 (stereo not drawn)	16.8%
Cc1nc(NCc2ccc3c(c2)OCO3)c2oc3ccccc3c2n1	15.2%
Cn1c(O)c(C=Nc2ccc(N3CCOCC3)cc2)c(=O)n(C)c1=S	-14.6%
CN(C)N(Cc1ccccc1)C(=O)C(O)(c1ccccc1)c1ccccc1	63.1% (active)
CCOC(=O)Cc1csc(NC(=O)CN2CCN(CC)CC2)n1	-2.4%
Cc1ccccc1NC(=O)CC1c2ccccc2CC(C)(C)N1C (stereo not drawn)	-25.6%
CCOC(=O)/C(C#N)=C/c1c(N2CCCCCC2)nc2ccccn2c1=O	0.9%
O=C(CCl)NC1CCCc2ccccc21 (stereo not drawn)	59% (active)
Nc1[nH]nc2nc3ccccc3cc12	-21.2%
COc1ccc(C(=O)O/N=C(\N)c2ccccn2)cc1	84.1% (active)
Cc1cccc(-n2cc(-c3ccccc3)c3c(N4CCOCC4)ncnc32)c1	56.2% (active)
CCCc1cc(C(=O)Nc2cc(C)nn2-c2ccccc2)no1	9.1%
CCOP(=O)(c1ccc(N(C)C)cc1)C(O)c1ccccc1 (stereo not drawn)	-12.2%
COc1cc2[nH]c(=O)n(C3CCCCC3)c(=O)c2cc1OC	3.9%
COc1cc2ncnc(NCc3cccc(Cl)c3)c2cc1OC	44.2%

Structure (SMILES)	inhibition
Cc1ccc(C(=O)Nc2cccc(C(=O)NCc3ccccc3)c2)cc1	-41.3%
CCc1ccc(NC(=O)c2cnn3ccccc23)cc1	50.8%
COc1cccc(C(=O)NCCNC(=O)c2ccc(C)nc2)c1	-6.6%
COc1cc(/C=C2/C(=O)NN(c3ccccc3)C2=O)cc(Br)c1O	15.4%
CCOC(=O)N1CCc2c(sc(NC(=O)c3ccc(Cl)s3)c2C(N)=O)C1	85.3% (active)
C=C1C(=O)O[C@H]2C[C@]3(C)C([C@@H](OC(=O)/C(C)=C/C)[C@H]12)[C@](C)(O)CC[C@H]3O (stereo partly drawn)	13.6%
CCn1c(CNc2ccc(Cl)cc2)nnc1SCC#N	-48.7%
COc1ccc(Nc2nc3ccccc3nc2NS(=O)(=O)c2cccs2)cc1	39.2%
Cc1cc(C)c(C)c(S(=O)(=O)N2CCCCC2C(=O)O)c1C (stereo not drawn)	0.3%
Cc1sc(NC(=O)c2ccccc2)c(C#N)c1-c1ccccc1	-17.1%
CCOC(=O)C1(CCc2ccccc2)CCN(Cc2ccc(C(=O)OC)cc2)CC1	13.7%
O=C(CN1CCCCC1)N1c2ccccc2CCc2ccccc21	7.5%
CC(=O)Nc1cc2nn(-c3ccccc3)nc2cc1Cl	-27.6%
CCOC(=O)c1sc2ccccc2c1OC(=O)c1ccccc1	38.2%
Cc1cc(=O)[nH]c(SCC(=O)Nc2ccc(F)c([N+](=O)[O-])c2)n1	-19.5%
CCOC(=O)Cn1nc(-c2ccccc2)c2ccccc2c1=O	-6.3%
CC(=O)c1c(C)[nH]c(C(=O)Nc2ccc(C)c(S(=O)(=O)N(C)C)c2)c1C	-63.3%
O=C(Cc1sc(-c2ccccc2Cl)nc1-c1ccccc1)Nc1ccccc1	-49.4%
CCN1CCN(Cc2ccc(NC(=O)c3ccc(C)c(NC(=O)c4nccn4C)c3)cc2C(F)(F)F)CC1	7.7%
CCCCCCc1cc2cc(C(N)=O)c(=N)oc2cc1O	12.9%
Cn1c(/C=C/c2ccccc2)nc2ccccc21	48.9% (active)
COc1cnn(-c2ccc(C)cc2)c(=O)c1Cl	-22.7%
CC(C)(C)NC(=O)N1CCCN(c2ccc(C(F)(F)F)cn2)CC1	-7.3%
